Inconclusive results are not listed. The source made the active and inactive calls. Calls come from the whole dose curve; as a rule, active = well fitted cell-killing curve with a large enough effect; inconclusive = small, poorly fitted or top-dose-only effect, or effect the other way; inactive = flat fitted curve, though single readings scatter.
Legend:
Assay in all cases: Primary qHTS to identify gynecologic anti-cancer compounds using libraries of approved drugs and bioactive compounds (AID 1345084); note: nearly all actives have a fitted effect of over 55% in size
Es-2 = conditions: Gynecologic cancer cell panel viability, ATPlite luminescence, 48 h; series mostly up to 57.5 µM
Summary of the method: (§1)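 Cells, 1,000 per well, were allowed to settle for 16 h at 37 C before compound addition. Five concentrations were tested for 48 h, and viability was read by ATPlite luminescence after 15 min at room temperature.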

HeLa = conditions: Gynecologic cancer cell panel viability, ATPlite luminescence, 48 h; series mostly up to 57.5 µM
Summary of the method: as §1

Hek293T = conditions: Gynecologic cancer cell panel viability, ATPlite luminescence, 48 h, control line for the selectivity index; series mostly up to 57.5 µM
Summary of the method: as §1

JEG-3 = conditions: Gynecologic cancer cell panel viability, ATPlite luminescence, 48 h; series mostly up to 57.5 µM
Summary of the method: as §1

OV90 = conditions: Gynecologic cancer cell panel viability, ATPlite luminescence, 48 h; series mostly up to 57.5 µM
Summary of the method: as §1

PA-1 = conditions: Gynecologic cancer cell panel viability, ATPlite luminescence, 48 h; series mostly up to 57.5 µM
Summary of the method: as §1

SKOV3 = conditions: Gynecologic cancer cell panel viability, ATPlite luminescence, 48 h; series mostly up to 57.5 µM
Summary of the method: as §1

Tov-21-G = conditions: Gynecologic cancer cell panel viability, ATPlite luminescence, 48 h; series mostly up to 57.5 µM
Summary of the method: as §1

Tov112D = conditions: Gynecologic cancer cell panel viability, ATPlite luminescence, 48 h; series mostly up to 57.5 µM
Summary of the method: as §1

Measured: Potency

CC1=C2CC3OC3(C)CCC3OC3(C)CC2OC1=O (stereo not drawn)
inactive: all assays above

COc1cc(/C=C/C(=O)OC2CC(OC(C)=O)C(OC(C)=O)C3C2CCC2C(=O)OC(c4ccoc4)CC23C)ccc1O[C@@H]1O[C@H](CO)[C@@H](O)[C@H](O)[C@H]1O (stereo partly drawn)
inactive: all assays above

CCC[C@@H]1C[C@@H](C(=O)N[C@H](C(C)Cl)[C@H]2O[C@H](SC)[C@H](O)[C@@H](O)[C@H]2O)N(C)C1 (stereo partly drawn)
inactive: all assays above

C=CC1(C)CC(OC(=O)C(=C)C(O)COC(C)=O)C(C(=C)C(=O)OC)C(O)C1C(=C)CO (stereo not drawn)
inactive: all assays above

CC1(C)CCCC2(C)C1C(O)C=C(CO)C2(O)C(=O)O (stereo not drawn)
inactive: all assays above

O=C(NCC(=O)N1CC[C@H](NC2CCC(O)(c3ccc(-c4ncccn4)cn3)CC2)C1)c1cccc(C(F)(F)F)c1 (stereo partly drawn)
inactive: all assays above

CC1(C)O[C@@]2(C)CC[C@@H]1C[C@@H]2OC1OC(CO)C(O)C(O)C1O (stereo partly drawn)
inactive: all assays above

CC(C)[C@H]1CCC(CO)=C[C@@H]1/C=C(\CO)C(=O)O
inactive: all assays above

Cn1c(=O)c2nc(/C=C/c3cccc(Cl)c3)n(C)c2n(C)c1=O
inactive: all assays above

N[C@H]1C[C@H]1c1ccc(-c2cccc(O)c2)cc1
inactive: all assays above

C=C1[C@@H]2[C@H]3OC(=O)C(=C)[C@@H]3CC[C@@](C)(O)[C@@H]2C[C@@H]1O[C@@H]1O[C@H](CO)[C@@H](O)[C@H](O)[C@H]1O
inactive: all assays above

O=C(O)CCc1cccc(O[C@@H]2O[C@H](CO)[C@@H](O)[C@H](O)[C@H]2O)c1O
inactive: all assays above

O=C1C[C@@H](c2ccc(O)cc2)Oc2cc(O)ccc21
inactive: all assays above

CCn1nnnc1NCc1ccc(C(C)C)cc1
inactive: all assays above

COC1=Cc2c(nc3n(c2=O)C(C)C(=O)NC3(O)C(C)C)OC=C1 (stereo not drawn)
inactive: all assays above

CC1CCC2C(C(=O)O)=CC3C(O)C(C)(C)CC123 (stereo not drawn)
inactive: all assays above

COc1cc(/C=C/C(=O)OC2CC3CCC2(C)C3(C)C)ccc1O (stereo not drawn)
inactive: all assays above

— PubChem BioAssay (NCATS)
